Data: PubChem BioAssay (NCATS)
“And” between values parts separate entries of the source, which are not always exact repeats. Equal values may be shown once. Inconclusive results are not listed. More than one record can exist for a structure, and the calls need not agree. The source made the active and inactive calls. Calls follow the shape of the dose curve; as a rule, active = well fitted curve in the direction sought with a large enough effect; inconclusive = small, poorly fitted or top-dose-only effect, or another doubt; inactive = no such curve, though single readings can be large; an effect the other way counts as inactive or inconclusive.

Assays:
[1] = Viability qHTS for spleen associated tyrosine kinase inhibitor (SYKi) drug resistant MV4-11 cells (AID 1963824); also: nearly all actives have a fitted effect of over 35% in size
Outline: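 SYK inhibitor-resistant MV4-11 AML cells, 500 per well, added to predispensed compounds and incubated 72 hr at 37 C, 5% CO2. Viability measured by CellTiter-Glo luminescence after 10 min at room temperature.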

[2] = Quantitative highthroughput screen to assess conditional lethalithy of NOMO1 cells grown in RPMI1640 with untreated serum (RPMI+s) (AID 1963876); also: nearly all actives have a fitted effect of over 35% in size;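 as to Viability: 100% = DMSO wells and 0% = empty wells without cells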
Outline: (§1)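 Each medium arm—HPLM with 10% dialyzed FBS, or RPMI1640 with 5 mM glucose and 10% untreated or dialyzed FBS—was screened against an 11-point, 3-fold compound titration for 48 h at 37 °C, with CellTiter-Glo luminescence as endpoint.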

[3] = Quantitative highthroughput screen to assess conditional lethalithy of NOMO1 cells grown in RPMI1640 with dialyzed fetal bovine serum (RPMI+ds) (AID 1963877); also: nearly all actives have a fitted effect of over 30% in size;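 as to Viability: series mostly up to about 46 µM; 100% = DMSO control wells and 0% = empty wells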
Outline: as §1

[4] = Quantitative highthroughput screen to assess conditional lethalithy of NOMO1 cells grown in Human Plasma-Like Medium with dialyzed fetal bovine serum (HPLM+ds) (AID 1963878); also: nearly all actives have a fitted effect of over 35% in size;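 as to Viability: 100% = DMSO wells and 0% = empty wells on each plate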
Outline: as §1

[5] = Quantitative highthroughput screen to assess conditional lethalithy of P12 Ichikawa cells grown in Human Plasma-Like Medium with dialyzed fetal bovine serum (HPLM+ds) (AID 1963879); conditions: Potency: viability; also: nearly all actives have a fitted effect of over 35% in size; as to Viability: series mostly up to about 46 µM
Outline: as §1

[6] = Quantitative highthroughput screen to assess conditional lethalithy of P12 Ichikawa cells grown in RPMI1640 with dialyzed fetal bovine serum (RPMI+ds) (AID 1963880); conditions: Potency: P12-Ichikawa viability; also: nearly all actives have a fitted effect of over 35% in size;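 as to Viability: 100% = DMSO wells and 0% = empty wells on each plate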
Outline: as §1

[7] = Quantitative highthroughput screen to assess conditional lethalithy of P12 Ichikawa cells grown in RPMI1640 with untreated serum (RPMI+s) (AID 1963881); conditions: Potency: viability; also: nearly all actives have a fitted effect of over 35% in size;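 as to Viability: series mostly up to about 46 µM; 100% = DMSO wells and 0% = empty wells without cells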
Outline: as §1

[8] = Quantitative highthroughput screen to assess conditional lethalithy of SEM cells grown in RPMI1640 with unreated serum (RPMI+s) (AID 1963883); also: nearly all actives have a fitted effect of over 35% in size;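 as to Viability: 100% = DMSO wells and 0% = empty wells without cells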
Outline: as §1

[9] = Cellular viability qHTS for adrenocortical cancer (ACC) cell line SW-13 (AID 1963989); conditions: SW-13 ACC cells viability, CellTiter-Glo, 48 h; activity (max response): stronger effect = lower value; also: nearly all actives have a fitted effect of over 65% in size;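 as to activity (max response): cells grown in serum-free medium with ITS supplement; % is scaled to controls: 0 for no effect and ±100 for the full control effect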
Outline: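 SW-13 cells in ITS-supplemented serum-free DMEM were plated overnight, then exposed for 48 h at 37C to compound titrations (up to 46 uM final). Viability was read by CellTiter-Glo luminescence; four-parameter logistic fits gave IC50 and efficacy.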

[10] = Cellular viability qHTS for adrenocortical cancer (ACC) cell line NCI-H295R (AID 1963990); also: nearly all actives have a fitted effect of over 60% in size
Outline: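 Luminescent ATP read-out (CellTiter-Glo, 20 min RT) after 48 h drug exposure of NCI-H295R cells; a titration up to 46 uM final. Data normalized to doxorubicin (100% inhibition) and DMSO (0%); 4-parameter fit gives IC50, max response.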

[11] = Quantitative highthroughput screen to assess conditional lethalithy of SEM cells grown in Human Plasma-Like Medium with dialyzed fetal bovine serum (HPLM+ds) (AID 1963882); also: nearly all actives have a fitted effect of over 35% in size; as to Viability: series mostly up to about 46 µM
Outline: as §1

[12] = Quantitative highthroughput screen to assess conditional lethalithy of SEM cells grown in RPMI1640 with dialyzed fetal bovine serum (RPMI+ds) (AID 1963884); also: nearly all actives have a fitted effect of over 35% in size;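 as to Viability: series mostly up to about 46 µM; 100% = DMSO control wells and 0% = empty wells without cells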
Outline: as §1
Potency is read from the fitted curve at half-maximal effect.

NC(=O)c1ccc(N(C(N)=O)c2c(F)cccc2F)nc1-c1ccc(F)cc1F
10.3 µM (active) and inactive: Potency [1]
inactive: Potency [2] | Potency [3] | Potency [4] | Potency [5] | Potency [6] | Potency [7] | Potency [8] | activity (max response) [9] -4.37% | Potency [10]

CCOC(=O)c1c(C)n(C)c2ccc(O)cc12
inactive: Potency [2] | Potency [3] | Potency [4] | Potency [5] | Potency [7] | Potency [11] | Potency [8] | Potency [12] | activity (max response) [9] 5.26% and -18.4% | Potency [10]
7.5 µM (active) and inactive: Potency [1]

O=C(O)c1nc(=O)[nH]c(=O)[nH]1
inactive: Potency [1] | Potency [2] | Potency [3] | Potency [4] | Potency [5] | Potency [6] | Potency [7] | Potency [11] | Potency [8] | Potency [12] | activity (max response) [9] -18%

CN1C(=O)c2sccc2N(C)c2nc(Nc3ccc(S(N)(=O)=O)cc3)ncc21
active: Potency [1] 0.468 µM | Potency [2] 10.5 µM | Potency [3] 13.2 µM | Potency [4] 9.33 µM | Potency [5] 2.63 µM | Potency [6] 2.34 µM | Potency [7] 2.63 µM | Potency [11] 2.63 µM | Potency [8] 2.34 µM | Potency [12] 2.34 µM | Potency [9] 20 µM

CCCN[C@H]1CCc2nc(N)sc2C1
active: Potency [1] 4.17 µM
inactive: Potency [2] | Potency [3] | Potency [4] | Potency [5] | Potency [6] | Potency [7] | Potency [11] | Potency [12] | activity (max response) [9] -1.3% and 3.21%

O=C(Nc1nc2ccccc2n1CCN1CCOCC1)c1cccc([N+](=O)[O-])c1
inactive: Potency [2] | Potency [3] | Potency [4] | Potency [6] | Potency [7] | Potency [11] | Potency [8] | Potency [12] | activity (max response) [9] 3.94% | Potency [10]
active: Potency [1] 2.63 µM

O=S(=O)(O)CCS
inactive: Potency [1] | Potency [11] | Potency [8] | Potency [12] | activity (max response) [9] 21.9% and 0.753% | Potency [10]
active: Potency [2] 0.743 µM | Potency [3] 0.833 µM | Potency [5] 3.72 µM | Potency [6] 8.33 µM | Potency [7] 3.72 µM

CO[C@H]1C[C@@H]2CC[C@@H](C)[C@@](O)(O2)C(=O)C(=O)N2CCCC[C@@H]2C(=O)O[C@H]([C@@H](C)C[C@@H]2CC[C@H](O)[C@H](OC)C2)CC(=O)[C@H](C)C=C(C)[C@@H](O)[C@@H](OC)C(=O)[C@H](C)C[C@H](C)C=CC=CC=C1C
inactive: Potency [2] | Potency [3] | Potency [4]
active: Potency [1] 10.5 µM | Potency [10] 28.2 µM

CCc1ccc(CCOc2ccc(CC3SC(=O)NC3=O)cc2)nc1 (configuration not stated)
inactive: Potency [1] | Potency [2] | Potency [3] | Potency [4] | Potency [6] | Potency [7] | Potency [11] | Potency [8] | Potency [12] | activity (max response) [9] 0.771% and -12.6%

NC(CO)C(=O)NNCc1ccc(O)c(O)c1O (configuration not stated)
inactive: Potency [2] | Potency [3] | Potency [4] | Potency [11]
active: Potency [1] 23.5 µM

COCCOc1ccc2c(c1)ncn2-c1ccc2cccc(N3CCC(N)CC3)c2n1
active: Potency [1] 11.6 nM and 16.6 nM | Potency [2] 18.7 µM | Potency [3] 18.7 µM | Potency [4] 14.8 µM | Potency [8] 0.0935 µM | Potency [12] 0.0264 µM | Potency [9] 25.1 µM | Potency [10] 12.6 µM

CNCCN(C)Cc1cn[nH]c1-c1ccc(OC2CC(OCCC3CCOCC3)C2)cc1 (configuration not stated)
active: Potency [1] 14.8 µM
inactive: Potency [2] | Potency [3] | Potency [4] | Potency [6] | Potency [7] | Potency [10]

CCc1cncnc1N1CCN(Cc2nc3ccc(C(F)(F)F)cc3[nH]2)CC1
inactive: Potency [2] | Potency [3] | Potency [4]
active: Potency [1] 5.9 µM | Potency [10] 17.8 µM

CC1(C)O[C@@H]2C[C@H]3[C@@H]4CCC5=CC(=O)C=C[C@]5(C)[C@@H]4[C@@H](O)C[C@]3(C)[C@]2(C(=O)CO)O1
inactive: Potency [1] | Potency [2] | Potency [3] | Potency [4] | activity (max response) [9] -5.21% | Potency [10]

Oc1cccc(-c2nc(N3CCOCC3)c3oc4ncccc4c3n2)c1
active: Potency [1] 0.525 µM | Potency [11] 15.2 µM | Potency [8] 1.91 µM | Potency [12] 7.62 µM
inactive: Potency [2] | Potency [3] | Potency [4] | Potency [6] | Potency [7]

CCNC(=O)c1cc2c(-c3cc(OCCN4CCCC4)c(Cl)cc3Cl)nc(N)nc2s1
active: Potency [1] 0.162 µM | Potency [2] 3.72 µM | Potency [3] 4.69 µM | Potency [4] 4.18 µM | Potency [12] 2.35 µM | Potency [9] 1.6 µM | Potency [10] 2.54 µM

Cc1ccc(Nc2cc(-c3cccc(N4C(=O)c5ccccc5C4=O)c3)ncn2)cc1NS(C)(=O)=O
inactive: Potency [2] | Potency [3] | Potency [4] | Potency [6] | Potency [7] | Potency [8]
active: Potency [1] 16.6 µM

Cc1cccc(-c2nn(C(=S)Nc3ccccc3)cc2-c2ccnc3ccccc23)n1
inactive: Potency [2] | Potency [3] | Potency [4] | Potency [7] | Potency [11] | Potency [10]
active: Potency [1] 18.6 µM

O=C(Nc1cccc(Nc2ncc(Br)c(NCCc3cnc[nH]3)n2)c1)N1CCCC1
active: Potency [1] 0.132 µM | Potency [2] 5.9 µM | Potency [3] 11.8 µM | Potency [4] 2.96 µM | Potency [5] 0.662 µM | Potency [8] 0.166 µM
